{
  "source": "PubChem BioAssay (EPA / NIEHS)",
  "note": "Inconclusive results are not listed. A structure can be active in one record and inactive in another. Active and inactive are the calls of the source. Rule for the calls: active = hit-call score of the fitted dose curve at least 0.9, where 1 is the maximum; inconclusive = response in the unintended direction; inactive = score below 0.9.",
  "data": [
    {"biological_target": "Cellular tumor antigen p53 (Homo sapiens) (UniProt P04637)", "sequence (P04637 whole entry, looked up)": "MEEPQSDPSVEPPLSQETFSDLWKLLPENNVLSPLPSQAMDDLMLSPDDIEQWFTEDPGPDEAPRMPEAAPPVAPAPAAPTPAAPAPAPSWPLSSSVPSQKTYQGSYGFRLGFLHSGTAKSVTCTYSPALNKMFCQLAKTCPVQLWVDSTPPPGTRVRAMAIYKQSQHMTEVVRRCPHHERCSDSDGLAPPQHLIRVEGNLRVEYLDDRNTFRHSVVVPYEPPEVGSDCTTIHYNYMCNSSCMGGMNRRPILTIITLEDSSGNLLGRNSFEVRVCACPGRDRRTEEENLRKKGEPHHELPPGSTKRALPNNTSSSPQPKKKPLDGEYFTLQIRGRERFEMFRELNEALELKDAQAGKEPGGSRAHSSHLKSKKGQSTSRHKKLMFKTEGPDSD", "assay": "TOX21_p53_BLA_p3_ratio: Tox21 HCT-116 p53 Agonism Beta-lactamase Assay, Ratio, Phase 3 (AID 2283596)", "summary_of_the_method": "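Cells were seeded at 4000/well, rested 5 h at 37C, then dosed with DMSO compound solutions (217-fold dilution) for 16 h. CCF4-AM substrate was loaded for 2 h at room temperature, and the 460/530 nm emission ratio was fitted for gain of signal versus DMSO.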", "values": [
      {"smiles": "CN1CCN(CC(=O)N2c3ccccc3C(=O)Nc3cccnc32)CC1", "outcome": "inactive"},
      {"smiles": "CC(C)C(=O)OC(=O)C(C)C", "outcome": "inactive"},
      {"smiles": "CCCCCCCN(CC)CCCC(O)c1ccc(NS(C)(=O)=O)cc1", "note": "(stereo not given)", "outcome": "inactive"},
      {"smiles": "CC1COc2ccccc2N1", "note": "(stereo not given)", "outcome": "inactive"},
      {"smiles": "CCCCCCC", "outcome": "inactive"}
    ]},
    {"system": "not listed separately", "assay": "TOX21_p53_BLA_p4_viability: Viability Assessment in the Tox21 HCT-116 p53 Agonism Beta-lactamase Assay, Phase 4 (AID 2283597);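 note: hits lower the luminescence signal meaning cytotoxicity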", "summary_of_the_method": "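Cytotoxicity was inferred from loss of CellTiter-Glo luminescence. HCT116 cells had been dosed with compounds after 5 h plating, incubated 16 h at 37C and 5% CO2, and exposed to the CCF4-AM substrate for 2 h.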", "values": [
      {"smiles": "CC(C)N=c1cc2n(-c3ccc(Cl)cc3)c3ccccc3nc-2cc1Nc1ccc(Cl)cc1", "outcome": "inactive"},
      {"smiles": "CCNC(=O)/C=C/c1cccc(Br)c1", "outcome": "inactive"},
      {"smiles": "CC(C)(C)CC(C)(C)c1cc(Cc2cc(C(C)(C)CC(C)(C)C)cc(-n3nc4ccccc4n3)c2O)c(O)c(-n2nc3ccccc3n2)c1", "outcome": "inactive"},
      {"smiles": "CCOC(=O)[C@H](CCc1ccccc1)N[C@@H](C)C(=O)N1Cc2ccccc2C[C@H]1C(=O)O", "outcome": "inactive"},
      {"smiles": "NC(=O)CCCCC(N)=O", "outcome": "inactive"},
      {"smiles": "CCCC(=O)OC[C@@H](OC(=O)CCC)[C@@H](OC(=O)CCC)[C@H](Cn1c2nc(=O)[nH]c(=O)c-2nc2cc(C)c(C)cc21)OC(=O)CCC", "outcome": "inactive"},
      {"smiles": "CCC(C)C(C(=O)OCC[N+](C)(CC)CC)c1ccccc1", "note": "(stereo not given)", "outcome": "inactive"},
      {"smiles": "CCCCCCCCCCCCC(=O)O", "outcome": "inactive"},
      {"smiles": "COc1cc2nc(N3CCN(C(=O)C4COc5ccccc5O4)CC3)nc(N)c2cc1OC", "note": "(stereo not given)", "outcome": "inactive"},
      {"smiles": "CNc1cc(OC)c(C(=O)N[C@H]2CCN(Cc3ccccc3)[C@H]2C)cc1Cl", "outcome": "inactive"},
      {"smiles": "OCCN1C[C@H](O)[C@@H](O)[C@H](O)[C@H]1CO", "outcome": "inactive"},
      {"smiles": "CC(C)(C)NC[C@H](O)COc1cccc2c1CCCC2=O", "outcome": "inactive"},
      {"smiles": "Cc1ccc(NC(=O)N(C)C)cc1NC(=O)N(C)C", "outcome": "inactive"},
      {"smiles": "OCCN1CCN(CCCN2c3ccccc3C=Cc3ccccc32)CC1", "outcome": "inactive", "AC50": "28.1 µM (active)"}
    ]}
  ]
}
